Test results as given in ChEMBL document CHEMBL3988442, “University of Dundee, Small-Polar-MMV Screening Library” (2021).
For some of these results: Results with a measured potency or affinity are listed apart.

Legend:
Design in all cases: scale not given: direction of the effect not stated beside the values
[1] = target: Protein translocase subunit SecA (Escherichia coli (strain K12)) (UniProt P10408); assay: Assay to Identify E. coli SecA ATPase Inhibitors; type: functional; settings: 30 µM
[2] = target: T1, Ubiquitin-activating enzyme e1, putative (Leishmania donovani (strain BPK282A1)) (UniProt E9BSI1); assay: Leishmania donovani Ubiquitin Activating Enzyme (LdE1); type: functional; settings: 30 µM
T1 sequence (whole entry): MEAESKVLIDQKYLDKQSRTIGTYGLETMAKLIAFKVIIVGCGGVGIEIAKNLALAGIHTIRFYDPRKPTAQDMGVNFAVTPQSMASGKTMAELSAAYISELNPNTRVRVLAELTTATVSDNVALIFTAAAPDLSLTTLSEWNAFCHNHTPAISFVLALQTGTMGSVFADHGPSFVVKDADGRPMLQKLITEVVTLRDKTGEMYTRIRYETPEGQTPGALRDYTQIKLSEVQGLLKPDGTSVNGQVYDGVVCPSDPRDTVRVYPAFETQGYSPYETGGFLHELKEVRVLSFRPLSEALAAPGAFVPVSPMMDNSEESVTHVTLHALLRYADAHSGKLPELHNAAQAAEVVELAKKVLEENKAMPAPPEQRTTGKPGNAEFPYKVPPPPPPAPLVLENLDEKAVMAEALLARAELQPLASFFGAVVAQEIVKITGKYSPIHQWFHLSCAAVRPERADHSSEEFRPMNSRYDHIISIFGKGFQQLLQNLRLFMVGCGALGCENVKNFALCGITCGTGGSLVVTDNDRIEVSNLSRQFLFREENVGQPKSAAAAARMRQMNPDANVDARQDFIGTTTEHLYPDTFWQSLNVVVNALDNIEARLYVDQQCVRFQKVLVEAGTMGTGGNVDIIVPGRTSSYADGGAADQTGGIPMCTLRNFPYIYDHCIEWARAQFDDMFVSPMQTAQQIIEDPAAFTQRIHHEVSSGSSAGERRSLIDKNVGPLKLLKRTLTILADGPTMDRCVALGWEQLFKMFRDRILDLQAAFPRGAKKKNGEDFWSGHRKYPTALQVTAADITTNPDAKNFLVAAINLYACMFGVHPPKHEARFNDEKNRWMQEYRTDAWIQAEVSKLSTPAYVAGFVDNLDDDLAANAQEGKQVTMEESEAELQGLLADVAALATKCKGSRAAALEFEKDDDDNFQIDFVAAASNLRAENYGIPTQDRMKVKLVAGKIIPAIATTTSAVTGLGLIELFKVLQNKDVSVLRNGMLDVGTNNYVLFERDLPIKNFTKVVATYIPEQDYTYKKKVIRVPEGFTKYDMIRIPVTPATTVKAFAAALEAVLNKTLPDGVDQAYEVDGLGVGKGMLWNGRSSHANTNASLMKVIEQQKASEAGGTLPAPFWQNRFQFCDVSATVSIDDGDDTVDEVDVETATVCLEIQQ

[3] = target: AMP-activated protein kinase, AMPK (Homo sapiens) (UniProt P54646+O43741+P54619+Q9UGJ0+Q9Y478+Q13131+Q9UGI9); assay: AMP-dependent Kinase enzyme assay. An in vitro enzyme assay that detects ADP turnover that is directly proportional to AMPK activity. This uses naive AMPK that is activated during the assay with MK-8722; type: functional; settings: 30 µM
[4] = target: Sialic acid-binding Ig-like lectin 9 (Homo sapiens) (UniProt Q9Y336); assay: Hs-Siglec9 ALPHAscreen SOP 20170721; settings: 10 µM
Trypanosoma cruzi = assay: Trypanosoma cruzi phosphomannomutase and mannose-1-phosphate guanylyltransferase assay; type: functional; settings: 10 µM
[5] = target: T2, Arginase-2, mitochondrial (Homo sapiens) (UniProt P78540); assay: in vitro enzyme assay to detect the production of urea directly proportional to the activity of Arginase II; type: functional; settings: 33.3 µM; further: in the data most compounds retested in dose-response had high values
T2 sequence (whole entry): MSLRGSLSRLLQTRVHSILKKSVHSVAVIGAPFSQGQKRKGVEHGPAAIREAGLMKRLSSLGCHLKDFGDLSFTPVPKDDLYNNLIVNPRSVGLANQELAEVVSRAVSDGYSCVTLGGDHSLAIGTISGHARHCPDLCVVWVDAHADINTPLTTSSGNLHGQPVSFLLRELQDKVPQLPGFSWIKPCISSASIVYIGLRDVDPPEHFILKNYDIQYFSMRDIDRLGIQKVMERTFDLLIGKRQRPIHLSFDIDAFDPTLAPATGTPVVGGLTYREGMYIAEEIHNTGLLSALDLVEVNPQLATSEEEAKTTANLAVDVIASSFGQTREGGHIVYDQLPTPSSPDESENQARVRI

[6] = target: T3, Proteasome subunit beta (Trypanosoma cruzi) (UniProt O96673); assay: Trypanosoma cruzi proteasome chymotrypsin-like activity (TcProtChymo) assay.; further: in the data most compounds retested in dose-response had high values; type: functional; settings: 9.37 µM
T3 sequence (whole entry): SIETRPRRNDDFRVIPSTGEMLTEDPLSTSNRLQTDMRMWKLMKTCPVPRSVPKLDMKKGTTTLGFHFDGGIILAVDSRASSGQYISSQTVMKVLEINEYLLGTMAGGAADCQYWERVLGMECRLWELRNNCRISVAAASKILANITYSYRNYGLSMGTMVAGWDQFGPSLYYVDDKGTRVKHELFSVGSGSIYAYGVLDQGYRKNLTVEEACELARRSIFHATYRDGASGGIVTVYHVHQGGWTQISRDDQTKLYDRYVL

Homo sapiens = species: Homo sapiens; assay: To identify inhibition of the IFN signalling (Jak-Stat) pathway via expression of an eGFP reporter gene under the control of an IFN-stimulated response element (ISRE) containing MxA promoter.; type: functional; settings: 30 µM
[7] = target: T4, Tyrosyl-tRNA synthetase, putative (Trypanosoma cruzi (strain CL Brener)) (UniProt Q4DSP6); assay: Trypanosoma cruzi tyrosyl tRNA synthetase (TcYRS) _High Tyrosine SOP; type: functional; settings: 30 µM; further: in the data most compounds retested in dose-response had high values
T4 sequence (whole entry): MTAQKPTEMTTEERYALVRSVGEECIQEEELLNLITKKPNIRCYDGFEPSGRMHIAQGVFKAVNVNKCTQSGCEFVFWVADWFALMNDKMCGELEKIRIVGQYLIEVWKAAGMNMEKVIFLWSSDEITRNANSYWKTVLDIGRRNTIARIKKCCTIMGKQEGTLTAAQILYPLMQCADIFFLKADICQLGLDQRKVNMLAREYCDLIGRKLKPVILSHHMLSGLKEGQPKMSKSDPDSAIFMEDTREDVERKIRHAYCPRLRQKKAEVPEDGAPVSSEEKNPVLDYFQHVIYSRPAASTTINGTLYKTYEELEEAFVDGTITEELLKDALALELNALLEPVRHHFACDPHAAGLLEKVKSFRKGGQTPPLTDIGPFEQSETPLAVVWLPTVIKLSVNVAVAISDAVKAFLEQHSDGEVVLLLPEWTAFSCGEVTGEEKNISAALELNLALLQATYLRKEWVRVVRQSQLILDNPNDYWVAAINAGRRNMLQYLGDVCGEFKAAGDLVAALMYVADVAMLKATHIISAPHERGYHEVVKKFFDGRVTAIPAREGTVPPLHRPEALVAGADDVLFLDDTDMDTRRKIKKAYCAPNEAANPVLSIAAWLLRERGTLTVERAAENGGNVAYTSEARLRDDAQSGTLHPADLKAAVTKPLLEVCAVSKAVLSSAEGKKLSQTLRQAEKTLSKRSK

[8] = target: T4, Tyrosyl-tRNA synthetase, putative (Trypanosoma cruzi (strain CL Brener)); assay: Trypanosoma cruzi tyrosyl tRNA synthetase (TcYRS) SOP; type: functional; settings: 30 µM
[9] = target: Chromo domain-containing protein 1 (Saccharomyces cerevisiae (strain ATCC 204508 / S288c) (Baker's yeast)) (UniProt P32657); assay: ScCHD-1 Enzyme Inhibition Assay; type: functional; settings: 30 µM; further: in the data most compounds retested in dose-response had high values
Chromo domain-containing protein 1 (Saccharomyces cerevisiae (strain ATCC 204508 / S288c) (Baker's yeast)), sequence (P32657 whole entry, the tested form may be a part): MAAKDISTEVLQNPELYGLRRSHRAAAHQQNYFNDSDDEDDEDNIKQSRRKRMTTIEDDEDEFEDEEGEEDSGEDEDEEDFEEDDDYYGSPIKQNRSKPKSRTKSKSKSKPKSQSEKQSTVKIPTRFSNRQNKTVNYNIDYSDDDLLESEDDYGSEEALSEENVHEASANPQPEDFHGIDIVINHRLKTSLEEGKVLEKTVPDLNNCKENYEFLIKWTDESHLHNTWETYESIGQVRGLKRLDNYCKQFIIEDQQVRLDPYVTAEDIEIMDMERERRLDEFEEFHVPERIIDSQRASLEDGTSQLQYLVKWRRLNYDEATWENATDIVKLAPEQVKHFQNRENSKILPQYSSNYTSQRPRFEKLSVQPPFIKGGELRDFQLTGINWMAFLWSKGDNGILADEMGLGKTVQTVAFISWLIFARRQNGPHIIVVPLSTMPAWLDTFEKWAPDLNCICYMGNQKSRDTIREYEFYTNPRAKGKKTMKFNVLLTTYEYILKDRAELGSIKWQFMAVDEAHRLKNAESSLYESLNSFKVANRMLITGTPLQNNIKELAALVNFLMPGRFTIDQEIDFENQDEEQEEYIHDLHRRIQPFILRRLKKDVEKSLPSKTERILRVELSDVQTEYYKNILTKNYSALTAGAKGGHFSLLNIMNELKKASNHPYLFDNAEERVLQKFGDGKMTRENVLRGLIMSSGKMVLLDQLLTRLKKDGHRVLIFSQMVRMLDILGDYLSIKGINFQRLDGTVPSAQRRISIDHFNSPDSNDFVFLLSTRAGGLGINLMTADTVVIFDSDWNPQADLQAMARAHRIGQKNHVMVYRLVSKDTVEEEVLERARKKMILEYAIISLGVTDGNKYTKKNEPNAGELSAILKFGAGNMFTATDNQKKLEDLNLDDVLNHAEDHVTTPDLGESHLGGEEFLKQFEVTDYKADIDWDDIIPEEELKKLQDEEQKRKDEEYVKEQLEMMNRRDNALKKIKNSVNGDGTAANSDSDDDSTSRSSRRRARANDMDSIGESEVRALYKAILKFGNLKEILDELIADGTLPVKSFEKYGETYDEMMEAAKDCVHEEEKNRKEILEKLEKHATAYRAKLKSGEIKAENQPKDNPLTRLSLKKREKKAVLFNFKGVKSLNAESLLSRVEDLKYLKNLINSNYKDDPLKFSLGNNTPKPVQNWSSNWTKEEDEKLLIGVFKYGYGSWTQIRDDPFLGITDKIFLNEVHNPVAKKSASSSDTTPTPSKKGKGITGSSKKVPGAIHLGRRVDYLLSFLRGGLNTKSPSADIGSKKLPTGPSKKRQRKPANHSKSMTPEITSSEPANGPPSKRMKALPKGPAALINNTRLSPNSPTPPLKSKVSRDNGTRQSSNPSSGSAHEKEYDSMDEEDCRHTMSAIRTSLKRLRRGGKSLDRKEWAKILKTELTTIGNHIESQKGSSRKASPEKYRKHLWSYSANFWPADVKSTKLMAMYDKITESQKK

Protein translocase subunit SecA (Escherichia coli (strain K12)), sequence (P10408 whole entry): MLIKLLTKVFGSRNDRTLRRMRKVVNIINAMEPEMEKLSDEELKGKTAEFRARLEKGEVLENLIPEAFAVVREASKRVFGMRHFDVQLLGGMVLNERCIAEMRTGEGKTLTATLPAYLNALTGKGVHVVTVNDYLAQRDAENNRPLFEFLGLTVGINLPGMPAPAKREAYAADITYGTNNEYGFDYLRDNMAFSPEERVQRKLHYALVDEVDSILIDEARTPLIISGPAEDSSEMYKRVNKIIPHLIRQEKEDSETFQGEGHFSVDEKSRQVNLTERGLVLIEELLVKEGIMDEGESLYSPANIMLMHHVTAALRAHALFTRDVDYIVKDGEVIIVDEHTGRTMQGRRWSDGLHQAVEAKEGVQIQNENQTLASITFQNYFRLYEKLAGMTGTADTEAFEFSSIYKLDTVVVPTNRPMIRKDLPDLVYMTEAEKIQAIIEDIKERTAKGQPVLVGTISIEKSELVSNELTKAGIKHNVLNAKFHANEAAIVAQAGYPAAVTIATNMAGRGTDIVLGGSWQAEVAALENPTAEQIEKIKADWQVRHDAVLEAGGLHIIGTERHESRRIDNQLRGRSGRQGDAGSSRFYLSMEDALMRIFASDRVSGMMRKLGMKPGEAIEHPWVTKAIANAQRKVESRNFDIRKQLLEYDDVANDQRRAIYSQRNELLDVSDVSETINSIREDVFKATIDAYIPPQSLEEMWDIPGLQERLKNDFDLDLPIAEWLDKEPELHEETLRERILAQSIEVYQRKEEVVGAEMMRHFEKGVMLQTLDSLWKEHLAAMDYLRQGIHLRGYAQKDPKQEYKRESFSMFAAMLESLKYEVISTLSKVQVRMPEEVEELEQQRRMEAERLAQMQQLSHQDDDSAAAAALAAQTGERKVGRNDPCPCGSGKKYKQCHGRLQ
Sialic acid-binding Ig-like lectin 9 (Homo sapiens), sequence (Q9Y336 whole entry): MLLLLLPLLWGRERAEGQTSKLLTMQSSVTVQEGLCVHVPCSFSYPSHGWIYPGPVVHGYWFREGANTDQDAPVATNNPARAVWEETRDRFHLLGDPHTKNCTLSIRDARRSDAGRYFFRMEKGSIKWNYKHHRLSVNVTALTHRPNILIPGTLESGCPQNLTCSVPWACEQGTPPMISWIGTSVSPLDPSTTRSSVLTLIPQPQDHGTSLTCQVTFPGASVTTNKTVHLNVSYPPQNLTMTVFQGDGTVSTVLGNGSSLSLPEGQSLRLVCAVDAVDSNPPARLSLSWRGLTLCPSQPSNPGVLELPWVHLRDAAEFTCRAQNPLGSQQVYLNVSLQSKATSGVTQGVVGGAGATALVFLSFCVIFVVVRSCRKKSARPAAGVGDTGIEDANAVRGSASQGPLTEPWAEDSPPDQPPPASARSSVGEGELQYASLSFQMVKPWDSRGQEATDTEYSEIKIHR

Structure (SMILES)	Percent Effect [1]	Percent Effect [2]	Percent Effect [3]	Percent Effect [4]	Percent Effect (Trypanosoma cruzi)	Percent Effect [5]	Percent Effect [6]	Percent Effect (Homo sapiens)	Percent Effect [7]	Percent Effect [8]	Percent Effect [9]
O=C1[C@H]2CC[C@H](CN(S(=O)(=O)c3ccccc3)C2)N1Cc1cscn1	-9.05%	5.48%	3.4%	-0.832%	-1.59%	-2.4%	-4.02%	27.2%	-1.04%	-1.24%	2.37%
COC(=O)c1cccc(OCCn2nc(-c3cccs3)oc2=O)c1	-3.91%	-5.41%	-4.63%	7.61%	-4.36%	-3.14%	1.44%	22.8%	-16.8%	-6.1%	3.23%
Cc1nc(N2CCCC2)nc2c1CN(C(C)C)CC2	-5.79%	21.3%	-1.49%	4.47%	3.28%	-51.8%	1.71%	-7.95%	6.25%	17.5%	-11.2%
CN(Cc1ccco1)C(=O)[C@H]1CSCN1C(=O)OC(C)(C)C	-4.45%	15.8%	-5.01%	13.2%	5.7%	-4.32%	8.21%	-0.327%	4.43%	13.6%	-3.35%
N#Cc1ccc(F)c(CN2CCCC2Cn2cnc3ccccc32)c1 (stereo not drawn)	-4.77%	-5.41%	-0.578%	-0.466%	-3.81%	-0.924%	6.46%	22.9%	1.98%	-6.1%	5.03%
CCCNC(=O)CCNC(=O)Cc1nc(-c2ccco2)oc1C	-3.29%	2.67%	-1.47%	12.8%	-5.16%	4.69%	13.2%	8.33%	3.83%	8.64%	-3.56%
CCOCC(O)CN1CCN(C(=O)CC(C)C)CC1 (stereo not drawn)	-3.57%	16.2%	-2.25%	3.53%	-4.62%	0.401%	7.39%	12.1%	2.46%	11.1%	-7.14%
CN1CC(=O)N(c2cnn(C)c2)CC12CCN(Cc1nccn1C)C2 (stereo not drawn)	-0.706%	8.22%	4.05%	7.48%	-4.17%	-0.399%	10.2%	6.84%	4.17%	6.17%	-4.89%
